Results filed as inconclusive are left out. Active and inactive are the calls of the source. The calls were made as follows, unless noted: active = hit-call score of the fitted dose curve at least 0.9, where 1 is the maximum; inactive = score below 0.9.
Assays:
[1] = read-out: succinate dehydrogenase complex iron sulfur subunit B (SDHB), SDHB (gene 6390); test: LTEA_HepaRG_SDHB: Life Technologies and Expression Analysis (LTEA) Assay for succinate dehydrogenase complex iron sulfur subunit B (SDHB) using HepaRG (AID 2283528); settings: mRNA level, 48 h; actives raise or lower the signal
Method in brief: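 HepaRG cells (~100,000/well, plated 48 h) exposed in duplicate for 48 h in serum-free induction medium to 8-point half-log series from 100 uM in 0.5% DMSO; mRNA by qRT-PCR normalised to ACTB, GAPDH, POLR2A; bidirectional fit versus DMSO.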

[2] = read-out: Signal transducer and activator of transcription 3 (Homo sapiens) (UniProt P40763); test: LTEA_HepaRG_STAT3: Life Technologies and Expression Analysis (LTEA) Assay for Signal transducer and activator of transcription (STAT3) using HepaRG (AID 2283529); settings: mRNA level, 48 h; actives raise or lower the signal
Method in brief: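 Differentiated HepaRG cells, serum-free induction medium, dosed 48 h in duplicate, 8 half-log concentrations from 100 uM in 0.5% DMSO. STAT3 mRNA by qRT-PCR, normalised to ACTB, GAPDH, POLR2A; bidirectional fit versus DMSO.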

[3] = read-out: solute carrier (SLCO1B1), SLCO1B1 (gene 10599); test: LTEA_HepaRG_SLCO1B1: Life Technologies and Expression Analysis (LTEA) Assay for solute carrier (SLCO1B1) using HepaRG (AID 2283530); settings: mRNA level, 48 h; actives raise or lower the signal
Method in brief: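 Differentiated human HepaRG cells, plated 48 h, switched to serum-free induction medium and exposed in duplicate for 48 h to 8 half-log concentrations (top 100 uM) in 0.5% DMSO. SLCO1B1 mRNA by TaqMan qRT-PCR, normalized to ACTB/GAPDH/POLR2A.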

[4] = read-out: sulfotransferase 2A1 (SULT2A1), SULT2A1 (gene 6822); test: LTEA_HepaRG_SULT2A1: Life Technologies and Expression Analysis (LTEA) Assay for sulfotransferase 2A1 (SULT2A1) using HepaRG (AID 2283531); settings: mRNA level, 48 h; actives raise or lower the signal
Method in brief: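 Differentiated human HepaRG cells in serum-free induction medium were exposed for 48 h to eight half-log concentrations (top 100 uM, 0.5% DMSO). SULT2A1 mRNA was measured by qRT-PCR, normalized to ACTB, GAPDH and POLR2A, and fitted bidirectionally against DMSO.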

[5] = read-out: Transforming Growth Factor (TGFA), TGFA (gene 7039); test: LTEA_HepaRG_TGFA: Life Technologies and Expression Analysis (LTEA) Assay for Transforming Growth Factor (TGFA) using HepaRG (AID 2283532); settings: mRNA level, 48 h; actives raise or lower the signal
Method in brief: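 Differentiated HepaRG cells exposed 48 hours in serum-free induction medium, 0.5% DMSO vehicle, 8-point half-log series from 100 uM, in duplicate. TGFA mRNA by TaqMan qRT-PCR, normalised to ACTB, GAPDH, POLR2A; bidirectional fit versus DMSO.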

[6] = read-out: Transforming Growth Factor (TGFB1), TGFB1 (gene 7040); test: LTEA_HepaRG_TGFB1: Life Technologies and Expression Analysis (LTEA) Assay for Transforming Growth Factor (TGFB1) Transporter using HepaRG (AID 2283533); settings: mRNA level, 48 h; actives raise or lower the signal
Method in brief: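 Differentiated human HepaRG cells in serum-free induction medium were exposed in duplicate for 48 h to eight concentrations (top 100 uM, half-log steps, 0.5% DMSO). TGFB1 mRNA was quantified by qRT-PCR, normalized to ACTB, GAPDH, POLR2A, and fitted bidirectionally against DMSO.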

TIMP1, TIMP1 (gene 7076) = test: LTEA_HepaRG_TIMP1: Life Technologies and Expression Analysis (LTEA) Assay for TIMP1 using HepaRG (AID 2283534); settings: mRNA level, 48 h; actives raise or lower the signal;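 also: TaqMan qRT-PCR signal normalized to ACTB GAPDH and POLR2A housekeeping genes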
Method in brief: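 Differentiated human HepaRG cells in serum-free induction medium were exposed 48 h to chemicals (8 half-log concentrations, top 100 uM, 0.5% DMSO). TIMP1 mRNA was quantified by TaqMan qRT-PCR, normalized to ACTB/GAPDH/POLR2A; bidirectional fit versus DMSO.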

[7] = read-out: Tumor necrosis factor receptor 1 (TNFRSF1A), TNFRSF1A (gene 7132); test: LTEA_HepaRG_TNFRSF1A: Life Technologies and Expression Analysis (LTEA) Assay for Tumor necrosis factor receptor 1 (TNFRSF1A) using HepaRG (AID 2283535); settings: mRNA level, 48 h; actives raise or lower the signal
Method in brief: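 Differentiated human HepaRG cells were exposed in duplicate for 48 h in serum-free induction medium to eight concentrations (top 100 uM, half-log steps, 0.5% DMSO). TNFRSF1A mRNA was quantified by qRT-PCR, normalized to ACTB, GAPDH and POLR2A, then fitted bidirectionally against DMSO.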

[8] = read-out: Thyroid Hormone Responsive (THRSP), THRSP (gene 7069); test: LTEA_HepaRG_THRSP: Life Technologies and Expression Analysis (LTEA) Assay for Thyroid Hormone Responsive (THRSP) using HepaRG (AID 2283536); settings: mRNA level, 48 h; actives raise or lower the signal
Method in brief: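 Differentiated HepaRG cells treated 48 h in serum-free induction medium with 8 half-log concentrations up to 100 uM (0.5% DMSO), duplicates. THRSP mRNA by TaqMan qRT-PCR normalised to ACTB, GAPDH, POLR2A; bidirectional fit versus DMSO.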

[9] = read-out: Cellular tumor antigen p53 (Homo sapiens) (UniProt P04637); test: LTEA_HepaRG_TP53: Life Technologies and Expression Analysis (LTEA) Assay for Tumor Protein P53 (TP53) using HepaRG (AID 2283537); settings: mRNA level, 48 h; actives raise or lower the signal
Method in brief: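 Differentiated HepaRG cells in serum-free induction medium exposed 48 h in duplicate to 8 half-log concentrations, top 100 uM, 0.5% DMSO. TP53 mRNA by TaqMan qRT-PCR (Fluidigm), normalized to ACTB, GAPDH, POLR2A; fitted bidirectionally versus DMSO.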

[10] = read-out: UDP glucuronosyltransferase (UGT1A1), UGT1A1 (gene 54658); test: LTEA_HepaRG_UGT1A1: Life Technologies and Expression Analysis (LTEA) Assay for UDP glucuronosyltransferase (UGT1A1) using HepaRG (AID 2283538); settings: mRNA level, 48 h; actives raise or lower the signal
Method in brief: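 Readout is UGT1A1 transcript level by qRT-PCR, normalized to three housekeeping genes, after 48 h chemical treatment of HepaRG cells. Concentrations ran from 100 uM down in half-log steps with 0.5% DMSO, and gain or loss relative to DMSO was fitted.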

[11] = read-out: UDP glucuronosyltransferase (UGT1A6), UGT1A6 (gene 54578); test: LTEA_HepaRG_UGT1A6: Life Technologies and Expression Analysis (LTEA) Assay for UDP glucuronosyltransferase (UGT1A6) using HepaRG (AID 2283539); settings: mRNA level, 48 h; actives raise or lower the signal
Method in brief: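 Human HepaRG cells were dosed for 48 h in serum-free induction medium with 0.5% DMSO vehicle, eight-point half-log series from 100 uM, in duplicate. UGT1A6 mRNA was measured by qRT-PCR, normalized to ACTB, GAPDH, POLR2A, and fitted bidirectionally against DMSO.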

[12] = LTEA_HepaRG_LDH_cytotoxicity: Cytotoxicity Assessment in the Life Technologies and Expression Analysis (LTEA) Assay (AID 2283563; active = hit-call score of the fitted dose curve at least 0.9, where 1 is the maximum;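 as to AC50: LDH activity released into spent culture medium as a marker of cell death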)
Method in brief: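 Differentiated human HepaRG cells, plated 48 h beforehand, were switched to serum-free induction medium and exposed for 48 h to eight half-log concentrations (top 100 uM) in 0.5% DMSO. LDH was measured in spent medium; activity was fitted relative to DMSO vehicle.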

[13] = molecular target: Cellular tumor antigen p53 (Homo sapiens) (UniProt P04637); test: TOX21_p53_BLA_p2_ratio: Tox21 HCT-116 p53 Agonism Beta-lactamase Assay, Ratio, Phase 2 (AID 2283592; active = hit-call score of the fitted dose curve at least 0.9, where 1 is the maximum)
Cellular tumor antigen p53 (Homo sapiens), sequence (P04637 whole entry, looked up): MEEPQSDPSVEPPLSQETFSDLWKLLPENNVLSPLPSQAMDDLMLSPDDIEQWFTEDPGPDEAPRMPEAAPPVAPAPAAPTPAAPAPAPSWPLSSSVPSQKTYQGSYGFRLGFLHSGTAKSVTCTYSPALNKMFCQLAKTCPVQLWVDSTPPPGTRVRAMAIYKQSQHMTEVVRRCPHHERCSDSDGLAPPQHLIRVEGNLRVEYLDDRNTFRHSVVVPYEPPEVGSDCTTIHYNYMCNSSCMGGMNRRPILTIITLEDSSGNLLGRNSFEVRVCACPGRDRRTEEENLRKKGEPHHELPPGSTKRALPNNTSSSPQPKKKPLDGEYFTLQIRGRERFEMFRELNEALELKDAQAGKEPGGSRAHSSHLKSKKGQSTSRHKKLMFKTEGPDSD
Method in brief: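 HCT116 cells carrying a p53-responsive beta-lactamase reporter were plated, incubated 5 h at 37C, then dosed with compounds in DMSO (217-fold dilution) for 16 h. CCF4-AM substrate was added for 2 h at room temperature; the 460/530 nm emission ratio gave gain-of-signal activity relative to DMSO.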

[14] = TOX21_p53_BLA_p3_viability: Viability Assessment in the Tox21 HCT-116 p53 Agonism Beta-lactamase Assay, Phase 3 (AID 2283593; active = hit-call score of the fitted dose curve at least 0.9, where 1 is the maximum;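 also: cells exposed to compound for 16 h before reading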)
Method in brief: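 HCT116 cells, 4000/well, dosed 5 h after plating by pin transfer (217-fold dilution from DMSO stock) and incubated 16 h at 37C, 5% CO2. Viability read as ATP luminescence with CellTiter-Glo after 30 min at room temperature.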

[15] = molecular target: Cellular tumor antigen p53 (Homo sapiens) (UniProt P04637); test: TOX21_p53_BLA_p3_ratio: Tox21 HCT-116 p53 Agonism Beta-lactamase Assay, Ratio, Phase 3 (AID 2283596; active = hit-call score of the fitted dose curve at least 0.9, where 1 is the maximum)
Method in brief: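 HCT116 p53-bla cells (4000/well) given compound in DMSO (217-fold dilution) after 5 h, incubated 16 h at 37C. CCF4-AM substrate 2 h at room temperature; 460/530 nm emission ratio, gain fitted against DMSO.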

[16] = TOX21_p53_BLA_p4_viability: Viability Assessment in the Tox21 HCT-116 p53 Agonism Beta-lactamase Assay, Phase 4 (AID 2283597; active = hit-call score of the fitted dose curve at least 0.9, where 1 is the maximum;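 also: hits lower the luminescence signal meaning cytotoxicity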)
Method in brief: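 HCT116 p53-bla cells (4000/well) rested 5 h at 37C, then received compounds in DMSO (217-fold dilution) for 16 h at 37C, 5% CO2. CellTiter-Glo was added after the CCF4-AM read, and luminescence was read after 30 min at room temperature.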

[17] = read-out: X-box binding protein 1 (XBP1), XBP1 (gene 7494); test: LTEA_HepaRG_XBP1: Life Technologies and Expression Analysis (LTEA) Assay for X-box binding protein 1 (XBP1) using HepaRG (AID 2283540); settings: mRNA level, 48 h; actives raise or lower the signal
Method in brief: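 Differentiated human HepaRG cells in serum-free induction medium were exposed in duplicate for 48 h to eight half-log concentrations up to 100 uM in 0.5% DMSO. XBP1 mRNA was quantified by qRT-PCR, normalised to ACTB, GAPDH and POLR2A, with bidirectional fitting against DMSO.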

[18] = ATG_XTT_Cytotoxicity: Cytotoxicity Assessment in the Attagene TRANS-FACTORIAL HepG2 Assay (AID 2283584; active = hit-call score of the fitted dose curve at least 0.9, where 1 is the maximum)
Method in brief: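 HepG2 human liver cells, transiently transfected with multiple GAL4-UAS reporter units, were dosed and read at 24 h by XTT as cell number. Loss of signal was fitted relative to DMSO negative control baseline.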

[19] = TOX21_p53_BLA_p2_viability: Viability Assessment in the Tox21 HCT-116 p53 Agonism Beta-lactamase Assay, Phase 2 (AID 2283591; active = hit-call score of the fitted dose curve at least 0.9, where 1 is the maximum;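 also: compound exposure lasted 16 h at 37 °C; actives lower the ATP signal meaning cytotoxicity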)
Method in brief: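 HCT116 p53-bla cells, 4000/well, dosed after 5 h plating (217-fold dilution of DMSO stocks) and incubated 16 h at 37C. Viability taken as cellular ATP by CellTiter-Glo luminescence after 30 min RT; signal loss marks cytotoxicity.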

Measured: AC50

Signal transducer and activator of transcription 3 (Homo sapiens), sequence (P40763 whole entry, looked up): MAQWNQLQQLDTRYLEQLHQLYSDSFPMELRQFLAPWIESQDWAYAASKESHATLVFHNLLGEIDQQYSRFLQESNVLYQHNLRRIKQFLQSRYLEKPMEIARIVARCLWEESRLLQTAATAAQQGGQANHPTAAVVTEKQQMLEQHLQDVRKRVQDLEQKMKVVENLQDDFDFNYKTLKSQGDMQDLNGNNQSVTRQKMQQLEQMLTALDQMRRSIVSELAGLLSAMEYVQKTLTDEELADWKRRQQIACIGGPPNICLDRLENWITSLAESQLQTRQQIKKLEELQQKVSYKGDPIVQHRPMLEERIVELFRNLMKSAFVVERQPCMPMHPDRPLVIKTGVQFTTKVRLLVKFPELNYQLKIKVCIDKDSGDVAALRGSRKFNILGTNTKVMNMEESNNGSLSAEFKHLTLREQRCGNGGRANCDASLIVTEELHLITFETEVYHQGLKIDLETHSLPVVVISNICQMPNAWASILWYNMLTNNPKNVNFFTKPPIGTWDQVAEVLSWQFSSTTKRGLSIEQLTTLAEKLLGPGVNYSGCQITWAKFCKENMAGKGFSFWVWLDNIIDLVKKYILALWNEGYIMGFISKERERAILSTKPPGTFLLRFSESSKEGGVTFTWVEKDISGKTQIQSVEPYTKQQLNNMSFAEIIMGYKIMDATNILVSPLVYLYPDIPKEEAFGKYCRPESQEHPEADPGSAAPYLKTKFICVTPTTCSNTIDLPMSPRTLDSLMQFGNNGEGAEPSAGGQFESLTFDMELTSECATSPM

CC(C)(O)c1ccc(CNC(=O)c2cccnc2Oc2ccc(F)cc2)cc1
active: [10] 4.71 µM
not listed: [17] | [18] | [19]
inactive: all other assays above

Cc1ccc(C(C)(C)C)c(O)c1
active: [16] 43.2 µM
inactive: all other assays above

CN(C)C(=O)NC1(c2ccccc2)CCN(CC[C@@]2(c3ccc(F)c(F)c3)CN(C(=O)c3ccccc3)CCO2)CC1
active: [4] 25.3 µM | [8] 29.7 µM | [12] 73.5 µM | [16] 65 µM
not listed: [14] | [17] | [18]
inactive: all other assays above

Source: PubChem BioAssay (EPA / NIEHS)
